Source: PubChem BioAssay (Tox21)
Records with an inconclusive call do not appear. The source made the active and inactive calls. Unless noted, calls follow the shape of the dose curve; as a rule, active = well fitted curve in the direction sought with a large enough effect in the repeat runs; inconclusive = weak or mixed curves; inactive = no such curve, though single readings can be large; an effect the other way counts as inactive or inconclusive.

Legend:
[1] = qHTS assay to identify small molecule agonists of the peroxisome proliferator-activated receptor delta (PPARd) signaling pathway - cell viability counter screen (AID 743211); also: nearly all actives have a fitted effect of over 55% in size
Method in brief: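 Viability of GeneBLAzer PPARd UAS-bla HEK293H cells was assessed after 17 h compound incubation at 37C, using CellTiter-Glo reagent added after the reporter read and luminescence recorded 30 min later.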

[2] = molecular target: Peroxisome proliferator-activated receptor delta (Homo sapiens) (UniProt Q03181); test: qHTS assay to identify small molecule agonists of the peroxisome proliferator-activated receptor delta (PPARd) signaling pathway (AID 743212; calls by dose curve;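 also: HEK293H cells with PPARd UAS beta-lactamase reporter GeneBLAzer system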)
Method in brief: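 Beta-lactamase reporter read by fluorescence (LiveBLAzer B/G FRET, 2 h, room temperature). Test agents, in DMSO, incubated at 37 C with PPARd-bla HEK293H cells.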

[3] = qHTS assay to identify small molecule antagonists of the peroxisome proliferator-activated receptor delta (PPARd) signaling pathway - cell viability counter screen (AID 743213); also: nearly all actives have a fitted effect of over 50% in size
Method in brief: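 Viability counter-screen, qHTS format: PPARd-bla HEK293H, L165041 300 nM final, 17 h compound exposure at 37 C, CellTiter-Glo luminescence after 30 min RT.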

[4] = molecular target: Peroxisome proliferator-activated receptor delta (Homo sapiens) (UniProt Q03181); test: qHTS assay to identify small molecule antagonists of the peroxisome proliferator-activated receptor delta (PPARd) signaling pathway (AID 743215; active = well fitted inhibition curve with a large enough effect in the signal ratio in the repeat runs, not every such curve was filed as active; the % refers to the signal ratio;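 also: cells stimulated with agonist L165041 at 300 nM final during compound exposure; series mostly up to about 62 µM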)
Method in brief: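 Plated HEK293H PPARd-bla cells rested 5 h at 37 C and 5% CO2. Compound, then agonist L165041 at 300 nM final, was added; 17 h at 37 C followed. Substrate loading, 2 h room temperature, fluorescence measured.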

[5] = qHTS assay to identify small molecule agonists of the farnesoid-X-receptor (FXR) signaling pathway - cell viability counter screen (AID 743218); also: nearly all actives have a fitted effect of over 45% in size
Method in brief: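 Viability of FXR-bla HEK 293T cells is measured by ATP-based CellTiter-Glo luminescence following 16 h compound treatment at 37 C and a prior 2 h room-temperature beta-lactamase substrate step.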

[6] = qHTS assay to identify small molecule antagonists of the farnesoid-X-receptor (FXR) signaling pathway - cell viability counter screen (AID 743221; active = well fitted cell-killing curve with a large enough effect in the repeat runs, not every such curve was filed as active; also: nearly all actives have a fitted effect of over 50% in size)
Method in brief: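 Quantitative HTS of the Tox21 10K library run in parallel with the beta-lactamase reporter read. HEK 293T cells carrying a UAS-driven bla reporter got compound and 50 uM CDCA (final) for 16 h; ATP-based luminescence followed.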

[7] = qHTS assay to identify small molecule antagonists of the vitamin D receptor (VDR) signaling pathway - cell viability counter screen (AID 743225); also: nearly all actives have a fitted effect of over 50% in size
Method in brief: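 Cells (VDR-UAS-bla HEK 293T) are plated, rested 4 h at 37C, dosed with compound and 3 nM final 1-alpha,25-dihydroxy vitamin D3, and incubated 16 h. Viability is taken from CellTiter-Glo luminescence in the reporter wells.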

[8] = qHTS assay to identify small molecule agonists of the NFkB signaling pathway (AID 1159509; active = well fitted curve in the direction sought with a large enough effect in the signal ratio in the repeat runs, not every such curve was filed as active; the % refers to the signal ratio; also: series mostly up to about 61 µM)
Method in brief: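 Beta-lactamase reporter assay run in quantitative high-throughput format on an NF-kB-responsive ME-180 line, with 5 hr compound treatment and a FRET-based blue/green fluorescence readout.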

[9] = qHTS assay to identify small molecule agonists of the NFkB signaling pathway - cell viability counter screen (AID 1159515; calls by dose curve; also: series mostly up to about 61 µM; nearly all actives have a fitted effect of over 55% in size)
Method in brief: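 Parallel cytotoxicity counter screen in ME-180 cells carrying an NFkB-response-element beta-lactamase reporter, 2,000 cells/well. Compound exposure lasted 5 hr at 37 C, 5% CO2. Cell viability was quantified by CellTiter-Glo luminescence.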

[10] = qHTS assay to identify small molecule agonists of the endoplasmic reticulum stress response signaling pathway (AID 1159516; active = well fitted activation curve with a large enough effect in the signal ratio in the repeat runs, not every such curve was filed as active; the % refers to the signal ratio)
Method in brief: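 Using a HeLa line with an ESRE-driven beta-lactamase gene, agonist activity was measured by FRET substrate fluorescence (460 and 530 nm emission) after cells were treated with compounds for 5 hr at 37 C and 5% CO2.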

[11] = qHTS assay to identify small molecule agonists of the endoplasmic reticulum stress response signaling pathway - cell viability counter screen (AID 1159517; calls by dose curve;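 also: HeLa cells carrying an ER stress response element beta-lactamase reporter; series mostly up to about 61 µM; nearly all actives have a fitted effect of over 50% in size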)
Method in brief: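 Cytotoxicity of test compounds toward ESRE-bla HeLa cells was assessed after 5 hr exposure. The luminescent CellTiter-Glo signal was measured 30 min after reagent addition.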

[12] = qHTS assay to identify small molecule antagonists of the retinoid-related orphan receptor gamma (ROR-gamma) signaling pathway - cell viability counter screen (AID 1159520); also: nearly all actives have a fitted effect of over 50% in size
Method in brief: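 Tet-on ROR gamma CHO cells (1,000/well) were plated 4 hr, given compounds in DMSO for 2 hr at 37 C, then induced with 1 uM final doxycycline for 16 hr. Viability was read as ATP by CellTiter-Glo luminescence after 30 min.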

[13] = qHTS assay to identify small molecule agonists of the AP-1 signaling pathway - cell viability counter screen (AID 1159525; calls by dose curve; also: nearly all actives have a fitted effect of over 55% in size)
Method in brief: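 Each titration point was normalised to DMSO and tetra n-octyl ammonium bromide controls. The read was Cell Titer Glo luminescence after 30 min at RT, following 5 h compound exposure of ME-180 AP-1-bla cells at 37 °C.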

[14] = qHTS assay to identify small molecule agonists of the AP-1 signaling pathway (AID 1159526; calls by dose curve)
[15] = molecular target: Vitamin D3 receptor (Homo sapiens) (UniProt P11473); test: qHTS assay to identify small molecule antagonists of the vitamin D receptor (VDR) signaling pathway (AID 743223; active = well fitted inhibition curve with a large enough effect in the signal ratio in the repeat runs, not every such curve was filed as active; the % refers to the signal ratio)
Method in brief: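 Fluorescence from LiveBLAzer B/G FRET substrate, read after 2 h at room temperature, reflects beta-lactamase reporter activity in VDR-bla cells treated 16 h at 37C with compounds and agonist 1alpha,25-dihydroxyvitamin D3 (3 nM final).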

[16] = qHTS assay to identify small molecule agonists of the vitamin D receptor (VDR) signaling pathway - cell viability counter screen (AID 743224)
Method in brief: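 Compounds were pin-transferred onto VDR-bla cells plated 4 h earlier; following 16 h incubation at 37C, cell viability was quantified by CellTiter-Glo luminescence after 30 min at room temperature.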

[17] = molecular target: Nuclear receptor ROR-gamma (Homo sapiens) (UniProt P51449); test: qHTS assay to identify small molecule antagonists of the retinoid-related orphan receptor gamma (ROR-gamma) signaling pathway (AID 1159521)
Method in brief: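 RORγ antagonism is scored from reduced reporter luminescence in Tet-on CHO cells. Induction used 1 uM final doxycycline hyclate for 16 h at 37 C, following a 2 h compound exposure.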

[18] = molecular target: Vitamin D3 receptor (Homo sapiens) (UniProt P11473); test: qHTS assay to identify small molecule agonists of the vitamin D receptor (VDR) signaling pathway (AID 743222; calls by dose curve)
Method in brief: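 Fluorescence from cleaved LiveBLAzer B/G FRET substrate served as readout. VDR-bla cells had been treated 16 h at 37C with test compounds in DMSO, following a 4 h settling period, and substrate was loaded for 2 h at RT.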

[19] = molecular target: Bile acid receptor (Homo sapiens) (UniProt Q96RI1); test: qHTS assay to identify small molecule antagonists of the farnesoid-X-receptor (FXR) signaling pathway (AID 743217; active = well fitted inhibition curve with a large enough effect in the signal ratio in the repeat runs, not every such curve was filed as active; the % refers to the signal ratio)
Method in brief: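 Screen of the Tox21 10K library in quantitative HTS format using FXR-UAS-bla HEK 293T reporter cells. Agonist chenodeoxycholic acid, 50 uM final, added with compounds; 16 h incubation at 37 °C; beta-lactamase FRET fluorescence measured.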

[20] = molecular target: Bile acid receptor (Homo sapiens) (UniProt Q96RI1); test: qHTS assay to identify small molecule agonists of the farnesoid-X-receptor (FXR) signaling pathway (AID 743220; active = well fitted activation curve with a large enough effect in the signal ratio in the repeat runs, not every such curve was filed as active; the % refers to the signal ratio)
Method in brief: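 FXR-UAS-bla HEK 293T cells carrying a UAS-driven beta-lactamase reporter were plated for 5 h at 37C/5% CO2, then exposed to DMSO-dissolved Tox21 10K compounds for 16 h at 37C. A LiveBLAzer B/G FRET substrate was loaded for 2 h at room temperature before fluorescence reading.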

Measured: Potency

Sequence of Vitamin D3 receptor (Homo sapiens) (P11473 whole entry, looked up): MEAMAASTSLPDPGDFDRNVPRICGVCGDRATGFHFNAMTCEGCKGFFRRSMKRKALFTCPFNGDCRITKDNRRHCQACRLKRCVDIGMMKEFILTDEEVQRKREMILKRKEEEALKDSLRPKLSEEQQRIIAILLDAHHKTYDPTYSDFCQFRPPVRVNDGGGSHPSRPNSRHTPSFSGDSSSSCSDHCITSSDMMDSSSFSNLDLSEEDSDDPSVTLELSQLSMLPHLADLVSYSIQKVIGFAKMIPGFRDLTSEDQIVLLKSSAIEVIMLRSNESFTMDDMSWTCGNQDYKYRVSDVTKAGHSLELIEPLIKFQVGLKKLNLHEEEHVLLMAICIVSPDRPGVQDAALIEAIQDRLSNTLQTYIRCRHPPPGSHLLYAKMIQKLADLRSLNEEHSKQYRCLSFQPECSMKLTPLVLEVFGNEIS
Sequence of Peroxisome proliferator-activated receptor delta (Homo sapiens) (Q03181 whole entry, looked up): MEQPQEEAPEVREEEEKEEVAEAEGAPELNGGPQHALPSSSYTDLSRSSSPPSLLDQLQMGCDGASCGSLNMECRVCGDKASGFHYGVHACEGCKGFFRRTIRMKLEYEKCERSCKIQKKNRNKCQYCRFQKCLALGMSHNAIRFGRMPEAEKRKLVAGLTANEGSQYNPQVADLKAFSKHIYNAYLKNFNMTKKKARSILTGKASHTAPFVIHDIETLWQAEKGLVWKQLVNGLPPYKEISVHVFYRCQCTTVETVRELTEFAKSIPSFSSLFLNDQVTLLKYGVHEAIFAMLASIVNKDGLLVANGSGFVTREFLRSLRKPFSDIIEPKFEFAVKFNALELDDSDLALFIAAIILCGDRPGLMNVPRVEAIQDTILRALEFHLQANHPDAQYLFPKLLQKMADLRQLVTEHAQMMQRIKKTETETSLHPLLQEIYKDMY
Sequence of Bile acid receptor (Homo sapiens) (Q96RI1 whole entry, looked up): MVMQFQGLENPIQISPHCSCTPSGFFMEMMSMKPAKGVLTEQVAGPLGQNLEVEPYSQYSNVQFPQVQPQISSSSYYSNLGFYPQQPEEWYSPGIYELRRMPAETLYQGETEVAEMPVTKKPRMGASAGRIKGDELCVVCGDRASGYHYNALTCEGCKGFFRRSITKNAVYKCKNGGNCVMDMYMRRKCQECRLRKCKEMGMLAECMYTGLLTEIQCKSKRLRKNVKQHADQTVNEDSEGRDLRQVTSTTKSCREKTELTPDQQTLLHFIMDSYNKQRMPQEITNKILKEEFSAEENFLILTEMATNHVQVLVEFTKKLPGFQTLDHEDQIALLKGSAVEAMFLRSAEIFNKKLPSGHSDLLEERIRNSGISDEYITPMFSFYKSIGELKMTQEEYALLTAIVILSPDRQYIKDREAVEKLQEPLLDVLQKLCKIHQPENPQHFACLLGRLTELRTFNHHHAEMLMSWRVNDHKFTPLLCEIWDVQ

C[C@H]1CCC[C@H](O)CCCCCc2cc(O)cc(O)c2C(=O)O1
not listed: [15] | [16] | [17] | [18] | [19] | [20]
inactive: all other assays above

O=C(Oc1ccc(Br)cc1)N1CCN2CCC1CC2
not listed: [17] | [18] | [19] | [20]
inactive: all other assays above

CNC(=O)O/N=C(\C)SC
not listed: [1] | [13] | [18] | [19] | [20]
inactive: all other assays above

COC(=O)c1c(C(F)F)nc(C(F)(F)F)c(C2=NCCS2)c1CC(C)C
not listed: [5] | [17] | [19] | [20]
inactive: all other assays above

Cc1ccccc1CO[C@@H]1C[C@@]2(C(C)C)CC[C@]1(C)O2
not listed: [5] | [7] | [17] | [19] | [20]
inactive: all other assays above

Nc1ccccc1Cl
not listed: [15] | [17]
inactive: all other assays above

Clc1ccccc1N1CCNCC1
not listed: [1] | [5] | [15] | [17] | [18] | [19] | [20]
inactive: all other assays above

ClC(Cl)Br
not listed: [15] | [17] | [18] | [19] | [20]
inactive: all other assays above

C[N+](C)=CCl
not listed: [2] | [3] | [4] | [17] | [19] | [20]
inactive: all other assays above
